Measured values: PubChem BioAssay AID1159580 (chemical genetic matrix, 2015)
About 2,000 (36%) of roughly 5,500 compounds were called active. About 18% were inconclusive and are not listed. No stated cut-off is given here; in the data, active means normalized growth mostly below about 0.91 (no sharp cut-off); inconclusive means no clear call, values can overlap the other calls; inactive means mostly above about 0.92. Some of the results follow.

Experiment: chemical genetic growth profiling, strain panel (AID 1159580);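 further: tested at 20 µM; growth read once vehicle control cultures reached saturation at 30 °C; 1 = growth at the plate median or of vehicle wells; lower values mean less growth of the strain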
Details: growth OD
[1] = S. cerevisiae deletion strains, locus YAL013W, strain DEP1, hits give low values
[2] = S. cerevisiae deletion strains, locus YAL040C, strain CLN3, hits give low values
[3] = S. cerevisiae deletion strains, locus YCL061C, strain MRC1 (second series), hits give low values
[4] = S. cerevisiae deletion strains, locus YDR150W, strain NUM1, hits give low values
[5] = S. cerevisiae deletion strains, locus YDR363W, strain ESC2, hits give low values
[6] = S. cerevisiae deletion strains, locus YER002W, strain NOP16, hits give low values
[7] = S. cerevisiae deletion strains, locus YJR075W, strain HOC1, hits give low values
[8] = S. cerevisiae deletion strains, locus YMR263W, strain SAP30, hits give low values
[9] = S. cerevisiae deletion strains, locus YNL128W, strain TEP1, hits give low values
[10] = S. cerevisiae deletion strains, locus YNL175C, strain NOP13, hits give low values
[11] = S. cerevisiae deletion strains, locus YNL197C, strain WHI3, hits give low values
[12] = S. cerevisiae deletion strains, locus YNL224C, strain SQS1, hits give low values
[13] = S. cerevisiae deletion strains, locus YNL322C, strain KRE1, hits give low values
[14] = S. cerevisiae deletion strains, locus YOR083W, strain WHI5 (second series), hits give low values
[15] = S. cerevisiae deletion strains, locus YPL241C, strain CIN2, hits give low values
[16] = S. cerevisiae deletion strains, locus YNL153C, strain GIM3, hits give low values
[17] = S. cerevisiae deletion strains, locus YGR078C, strain PAC10, hits give low values
[18] = S. cerevisiae deletion strains, locus YMR307W, strain GAS1, hits give low values
[19] = S. cerevisiae deletion strains, locus YBR229C, strain ROT2, hits give low values
[20] = S. cerevisiae deletion strains, locus YCL061C, strain MRC1, hits give low values
[21] = S. cerevisiae deletion strains, locus YDL101C, strain DUN1, hits give low values
[22] = S. cerevisiae deletion strains, locus YEL061C, strain CIN8, hits give low values
[23] = S. cerevisiae deletion strains, locus YHR030C, strain SLT2, hits give low values
[24] = S. cerevisiae deletion strains, locus YHR087W, strain rtc3, hits give low values
[25] = S. cerevisiae deletion strains, locus YJR043C, strain POL32, hits give low values
[26] = S. cerevisiae deletion strains, locus YLR039C, strain RIC1, hits give low values
[27] = S. cerevisiae deletion strains, locus YLR058C, strain SHM2 (second series), hits give low values
[28] = S. cerevisiae deletion strains, locus YLR085C, strain ARP6, hits give low values
[29] = S. cerevisiae deletion strains, locus YLR262C, strain YPT6, hits give low values
[30] = S. cerevisiae deletion strains, locus YML094W, strain GIM5, hits give low values
[31] = S. cerevisiae deletion strains, locus YMR219W, strain ESC1, hits give low values
[32] = S. cerevisiae deletion strains, locus YNL298W, strain CLA4 (second series), hits give low values
[33] = S. cerevisiae deletion strains, locus YNR030W, strain Alg12, hits give low values
[34] = S. cerevisiae deletion strains, locus YPL055C, strain LGE1, hits give low values
[35] = S. cerevisiae deletion strains, locus YPR135W, strain CTF4, hits give low values

Measured: normalized growth

COc1cc2c(cc1C(F)(F)F)N(C(=O)Nc1cc(F)cc(-c3cccnc3)c1)CC2
active: [7] 1.11 [resistant]
inactive: [1] 1.01 | [2] 1.08 | [3] 1 | [4] 1.02 | [5] 1 | [6] 1.05 | [8] 1.01 | [9] 1.05 | [10] 1.01 | [11] 1.01 | [12] 1.02 | [13] 1.01 | [14] 0.9 | [15] 1.01

CN1CCc2cc(NC(=O)Nc3cccnc3)ccc21
inactive: [2] 0.994 | [3] 0.996 | [6] 0.996 | S. cerevisiae deletion strains, locus YGR229C, strain SMI1, hits give low values 0.988 | [9] 0.994 | [16] 1.01 | [10] 1.01 | [11] 0.992 | [12] 1.03 | [14] 0.977

Cn1ccc2cc3c(cc21)CCN3C(=O)Nc1cccnc1
inactive: [1] 0.995 | [2] 1 | [3] 1.01 | [4] 0.992 | [5] 0.999 | [6] 0.999 | [17] 0.998 | [18] 1.01 | [16] 0.976 | [10] 0.981 | [11] 1 | [12] 0.989 | [13] 1.01 | [14] 0.969

c1ccc(C2CC2)c(OCC2=NCCN2)c1
inactive: [2] 1.05 | [3] 1.01 | [4] 1 | [5] 1.02 | [6] 0.98 | [17] 1.01 | [8] 1.01 | [10] 0.994 | [11] 0.984 | [12] 0.994 | [13] 0.999 | [14] 1.02 | [15] 1.01

O=C1c2cccc3c(SCCO)ccc(c23)C(=O)N1CCc1ccccn1
active: S. cerevisiae deletion strains, locus YJL187C, strain SWE1, hits give low values 0.845
inactive: [1] 0.999 | [19] 0.997 | [20] 1 | [21] 1.09 | S. cerevisiae deletion strains, locus YDL134C, strain PPH21, hits give low values 1.01 | [4] 1.02 | [22] 1 | [17] 1.01 | [23] 0.903 | [24] 1 | [25] 0.994 | [7] 0.984 | [26] 1 | [27] 0.991 | [28] 0.948 | [29] 1 | [30] 1.01 | [31] 0.995 | [8] 1.01 | [9] 1 | [16] 0.995 | [32] 0.993 | [13] 0.996 | [33] 0.989 | [34] 1.03 | [15] 0.989 | [35] 0.907

O=C1CNC(=S)N1CCc1ccccn1
inactive: [1] 0.992 | [19] 0.987 | [20] 0.99 | [21] 0.978 | [4] 0.994 | [22] 0.999 | [17] 0.987 | [23] 0.951 | [24] 0.992 | [25] 0.991 | [7] 1.01 | [26] 0.973 | [27] 0.979 | [28] 1.02 | [29] 0.962 | [30] 0.945 | [31] 0.993 | [8] 1 | [18] 1.08 | [16] 1.01 | [32] 0.966 | [13] 0.983 | [33] 0.98 | S. cerevisiae deletion strains, locus YOL006C, strain TOP1, hits give low values 0.997 | [34] 0.998 | [15] 1.03 | [35] 0.914 | S. cerevisiae strains, strain wild type, hits give low values 0.969
